Source: PubChem
Rows were chosen to be rich in hits. Some 2.4% of all compounds tested hit in one or more screens of this group.
D2 antagonist: D2 dopamine receptor (human) antagonism | P14416 | HEK293 TREx D2 cells, calcium flux, dopamine EC80 | inhibition, % at 10 µM | 340,000 compounds, 2% hits; in the data active = inhibition above about 30%; inactive = below that, where a call was filed
Target sequence (P14416 whole entry, looked up): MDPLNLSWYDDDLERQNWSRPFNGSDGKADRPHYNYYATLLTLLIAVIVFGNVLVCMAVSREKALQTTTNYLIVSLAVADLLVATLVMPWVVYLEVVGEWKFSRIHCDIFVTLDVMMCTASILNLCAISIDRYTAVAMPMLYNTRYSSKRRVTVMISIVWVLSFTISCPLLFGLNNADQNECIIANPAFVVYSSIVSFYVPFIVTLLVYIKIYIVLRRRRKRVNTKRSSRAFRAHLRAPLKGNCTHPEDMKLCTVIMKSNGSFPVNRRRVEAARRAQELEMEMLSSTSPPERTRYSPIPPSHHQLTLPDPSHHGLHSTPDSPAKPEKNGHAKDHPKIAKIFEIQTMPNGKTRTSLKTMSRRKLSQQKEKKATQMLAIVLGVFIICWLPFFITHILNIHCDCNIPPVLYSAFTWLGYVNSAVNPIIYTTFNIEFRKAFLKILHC
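Antagonism is scored as inhibition of an EC80 dopamine-evoked calcium signal in a force-coupled, tetracycline-inducible HEK293 T-REx D2 line, with compound present 180 s before agonist.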
D2 ag-1: activates the human D2 dopamine receptor; P14416; 360,000 compounds, 0.084% hits; activation, % (no concentration beside the values); DiscoveRx PathHunter D2 beta-arrestin, luminescence, 90 min; 100% = 57 uM dopamine signal; in the data active = activation above about 40%
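Agonist mode: compounds alone added to overnight-plated D2 PathHunter cells for 90 min at 37 C, with 57 uM final dopamine (EC100) defining full response. Beta-arrestin recruitment detected by chemiluminescent reagent, read after 1 h at ambient temperature.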
D2 PAM-1: potentiates the human D2 dopamine receptor allosterically; DiscoveRx D2 beta-arrestin cells, luminescence, 90 min; 100% = 57 uM dopamine signal; potentiation, % (concentration not given with the values); 360,000 compounds, 0.23% hits; AID 624464; in the data active = potentiation above about 50%
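D2 cells co-treated with compound plus 50 nM dopamine (EC20) for 90 min at 37 deg C to detect potentiation. Beta-arrestin recruitment was read as enzyme-fragment luminescence after 1 h at ambient temperature. Full response was set by 57 uM dopamine.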
D2 PAM-2: D2 dopamine receptor (human) potentiation | 340,000 compounds, 0.34% hits | P14416 | HEK293 T-REx D2, calcium flux, EC20 dopamine potentiation | potentiation, % at 10 µM;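 active = potentiation over 3 SD above the plate norm, cut at about 30% in these data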
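Tetracycline-induced Hek293 Trex D2 cells, force-coupled to calcium, loaded with no-wash calcium dye. Compound added with 180 s kinetic read for agonism, then EC20 dopamine and a further 180 s read for potentiation.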
D2 ag-2: D2 dopamine receptor (human) agonism. P14416. HEK293 T-REx D2 cells, calcium flux agonist mode. activation, % at 2 µM. 340,000 compounds, 0.53% hits. AID 485358;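 active = activation over 3 SD above normal in the single-dose calcium agonist read, cut at about 30% in these data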
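Tetracycline-induced HEK293 Trex cells with D2 receptor force-coupled to calcium signaling, plated overnight at 30 C and loaded with no-wash calcium dye. Calcium flux read kinetically for 180 s after compound addition; responses flag agonists.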
Each line names hits and unclear results; the compound was inactive in the other large screens.

N#Cc1ccc(NC(=O)COC(=O)CSc2nnc(-c3ccc(Cl)cc3)o2)cc1	D2 antagonist 31
CCC(=O)Nc1cc(-c2cccc(C)c2)nn1-c1ccccc1	none (no result: D2 antagonist, D2 ag-1, D2 PAM-1)
COc1ccccc1NC(=O)c1sc2nc3n(c(=O)c2c1C)N=C(c1cccc(Br)c1)CS3	none (no result: D2 antagonist, D2 ag-1, D2 PAM-1)
O=C(O)c1ccc(/C=N/n2cc(-c3ccccc3)[nH]c2=S)cc1	none
Cc1ccc(S(=O)(=O)N2CCCN(Cc3nc4ccccc4c(=O)[nH]3)CC2)cc1	none
CCN(CC)c1ccc(NS(=O)(=O)c2cc3[nH]c(=O)c(=O)[nH]c3cc2C)c(C)c1	none (no result: D2 antagonist, D2 ag-1, D2 PAM-1)
CCc1cccc(CN2CCC(CNC(=O)Nc3ccc(Cl)cc3)CC2)c1	D2 antagonist 35
CCN1C(=O)c2ccccc2S(=O)c2ccc(C(=O)N3CCN(c4ccc(F)cc4)CC3)cc21 (stereo not given)	none (no result: D2 antagonist, D2 ag-1, D2 PAM-1)
CN(Cc1cccc(C(F)(F)F)c1)C(=O)C1CCC(=O)N(CC2CCCCC2)C1 (stereo not given)	D2 antagonist 31
COc1ccc(NC(=O)CNS(=O)(=O)c2ccc(Cl)cc2)cc1	D2 PAM-2 45
CCOc1ccc(NC(=O)Cn2nnc(C(=O)NCCc3ccc(OC)c(OC)c3)c2N)cc1	none
COc1cc2c(C(=O)N(C)c3cc(Cl)ccc3OC)cn(CC(C)C)c(=O)c2cc1OC	none (no result: D2 antagonist, D2 ag-1, D2 PAM-1)
CC[C@@]1(C(=O)OC)N[C@H](CN(C)C(=O)c2ccc(C(C)(C)C)cc2)[C@@H]2C(=O)N(Cc3ccccc3)C(=O)[C@@H]21	none (no result: D2 antagonist, D2 PAM-2, D2 ag-2)
CN(C)S(=O)(=O)c1cccc(NC(=O)CCNC(=O)Nc2ccccc2)c1	none (no result: D2 antagonist, D2 PAM-2, D2 ag-2)
Cc1ccc(C)c(OCCCN2CCc3ccccc3C2)c1	D2 antagonist 70
Oc1ccccc1CN1CCCC(N2CCN(c3cccc(C(F)(F)F)c3)CC2)C1 (stereo not given)	none
CCN(CC)C(=O)c1sc(NC(=O)c2nc3ncccn3n2)c(C(=O)OC)c1C	none (no result: D2 antagonist, D2 ag-1, D2 PAM-1)
O=C(/C=C/c1ccc(S(=O)(=O)N2CCOCC2)cc1)N1CCN(c2ccc(F)cc2)CC1	none
CCCCNC(=O)CCCn1c(=O)c2ccccc2n(Cc2ccccc2C)c1=O	none (no result: D2 antagonist, D2 ag-1, D2 PAM-1)
Cc1ccc(CCNC(=O)c2ccc(CSCc3ccccc3C)o2)cc1	none (no result: D2 antagonist, D2 ag-1, D2 PAM-1)
O=C(O)c1cc2c(cc1NC(=O)C1CCCC1)OCCO2	D2 antagonist 33
Cc1ccc(NC(=O)c2cccc(S(=O)(=O)N3CCc4ccccc4C3)c2)nc1	D2 antagonist 31
CCCN1CC23C=CC(O2)C(C(=O)O)C3C1=O (stereo not given)	D2 antagonist 48
COc1ccc(N2CCN(C(=O)c3nn(-c4ccc(C)cc4)c(=O)n(C)c3=O)CC2)cc1	none (no result: D2 antagonist, D2 ag-1, D2 PAM-1)
O=C(Cc1cn2ccsc2n1)OCc1ccccc1	D2 antagonist 32
CCC(C(=O)NC1CCCCC1)n1nc(C)c2sc3ccccc3c2c1=O (stereo not given)	none (no result: D2 antagonist, D2 ag-1, D2 PAM-1, D2 ag-2)
O=C(N/N=C/c1cccc(Br)c1)C1CC(=O)N(c2ccccc2)C1 (stereo not given)	D2 antagonist 35
Cc1ccc(C)c(-c2nc3cc(N)ccc3o2)c1	D2 PAM-2 33
CN(C)CCNc1oc(-c2ccccc2Cl)nc1S(=O)(=O)c1ccccc1	none
COc1ccccc1N1CCN(C(=O)c2cc(S(=O)(=O)N3CCC(C)CC3)cn2C)CC1	none (no result: D2 antagonist, D2 ag-1, D2 PAM-1)
N#Cc1cccc(NC(=O)Cn2nc(Cc3ccncc3)c3ccccc3c2=O)c1	none (no result: D2 antagonist, D2 ag-1, D2 PAM-1)
CCOc1ccc(C(=O)Nc2ccc3c(c2)OCCO3)cc1OC	none
Cc1cccc(C(=O)Nc2nnc(S(=O)(=O)N3c4ccccc4CC3C)s2)c1 (stereo not given)	none (no result: D2 antagonist, D2 ag-1, D2 PAM-1)
N#Cc1cnn(-c2ccccc2)c1NC(=O)c1ccccc1F	D2 PAM-2 80
Cc1nn(CC(=O)NCc2cccc(Br)c2)c(=O)c2c1sc1ccccc12	none (no result: D2 antagonist, D2 ag-1, D2 PAM-1, D2 PAM-2)
N#Cc1c(N)sc(=S)c2c1CCN(Cc1ccccc1)C2	D2 antagonist 31.6 (no result: D2 ag-1, D2 PAM-1)
CCN(C(=O)Cn1c(=O)n(Cc2ccccc2)c(=O)c2c1c1cc(OC)ccc1n2C)c1ccccc1	none (no result: D2 antagonist, D2 ag-1, D2 PAM-1)
CCCC(=O)OCc1cnc(C)c2oc(=O)c(C(=O)Nc3ccccc3)cc12	none (no result: D2 antagonist, D2 ag-1, D2 PAM-1, D2 ag-2)
Cc1cccc(N(C(=O)c2sc(C)nc2C)C(C(=O)NCc2ccco2)c2ccccc2)c1 (stereo not given)	D2 antagonist 45
Cc1csc(NC(=O)c2ccc3ccccc3n2)n1	none
CC1=C(n2nnc([N+](=O)[O-])n2)C(c2cccnc2)C(C#N)=C(N)O1 (stereo not given)	D2 ag-1 inconclusive, D2 PAM-1 110
O=C(CCSCc1cnn(-c2ccccc2)c1-n1cccc1)NCc1ccccc1Cl	none (no result: D2 antagonist, D2 ag-1, D2 PAM-1)
COc1ccc(-c2nsc(NC(=O)COc3ccc(C)c(C)c3)n2)cc1	none (no result: D2 antagonist, D2 ag-1, D2 PAM-1)
C=Cc1ccc(Cn2c(=O)cc(C)c3c(C)nn(C)c32)cc1	none (no result: D2 antagonist, D2 ag-1, D2 PAM-1)
O=C(Cn1cnc2onc(-c3ccc(F)cc3)c2c1=O)N1CCN(c2ccc(F)cc2)CC1	none (no result: D2 antagonist, D2 ag-1, D2 PAM-1)
O=C1C(=NO)CCc2ccccc21	D2 ag-1 inconclusive, D2 PAM-1 80 (no result: D2 antagonist, D2 PAM-2, D2 ag-2)
CCCCN(C)C1=CC2=CC(=C(C#N)C#N)CCC2CC1 (stereo not given)	D2 antagonist 73.4, D2 ag-2 140.1
CN(C(=O)CSc1nncn2c1cc1occc12)c1ccccc1	none (no result: D2 antagonist, D2 ag-1, D2 PAM-1, D2 PAM-2)
Cn1cc(-c2cc3n(n2)CCC(=O)N3CC(=O)NCc2ccccc2)c2ccccc21	none (no result: D2 antagonist, D2 ag-1, D2 PAM-1)
CCC1(c2ccc(Cl)cc2)NC(=O)N(Cc2ccc(C(=O)OC)cc2)C1=O (stereo not given)	D2 PAM-2 35
Cc1c(C(=O)N2CCCCCC2)nnn1-c1nonc1N	D2 antagonist 41
COc1ccc(C(=O)Oc2ccc3c(c2)OCO3)cc1OC	none
CCOC(=O)C1CCCN(C(=O)c2ccc3c(c2)N(Cc2ccccc2F)C(=O)c2ccccc2S3=O)C1 (stereo not given)	none (no result: D2 antagonist, D2 ag-1, D2 PAM-1)
CCOC(=O)c1ccc(NC(=O)c2c(C)nn(-c3ccc(F)cc3)c2-n2cccc2)cc1	none (no result: D2 antagonist, D2 ag-1, D2 PAM-1, D2 PAM-2)
O=C(NCCc1ccc(O)c(O)c1)C1COc2ccccc2O1 (stereo not given)	D2 ag-1 41
Cc1c(C)c2c(OCC(=O)NCC(=O)NCC(=O)O)cc3c(c2oc1=O)CCC(C)(C)O3	D2 PAM-2 30.2
Cc1nn(C(C)C(=O)NC2CCCCC2)c(=O)c2c1sc1ccccc12 (stereo not given)	none (no result: D2 antagonist, D2 ag-1, D2 PAM-1)
CCC(C)(C)NC(=O)C(c1cccn1C)N(C(=O)Cn1nnc2ccccc21)c1ccc(OC)cc1OC (stereo not given)	D2 antagonist 30
CCC(=O)NNc1nc2c(F)cc(F)cc2s1	D2 antagonist 40
CC(=O)c1cccc(NC(=O)Cc2ccc(NC(=O)N3CCCCc4ccccc43)cc2)c1	none (no result: D2 antagonist, D2 ag-1, D2 PAM-1)
O=C(CCN1CCN(c2ccc(Cl)cc2)CC1)Nc1ccccc1F	D2 antagonist 36
COc1ccc(NC(=O)CSCC(=O)N(C)Cc2ccc3c(c2)OCCO3)cc1	D2 antagonist 35.1
COc1ccc(C2=NOC(C(=O)NCc3ccc(F)cc3)C2)cc1OC (stereo not given)	D2 PAM-2 37
CCOc1ccc(NS(=O)(=O)c2cc(NC(=O)CCS(=O)(=O)c3ccc(C)cc3)ccc2OC)cc1	D2 antagonist 33
Cc1ccc(C)c(OCC(=O)N(Cc2nnc(-c3ccccc3Cl)o2)C2CC2)c1	D2 antagonist 33
CSc1nn(Cc2ccccc2C)c(NC(C)=O)c1S(=O)(=O)c1ccc(C)cc1	none (no result: D2 antagonist, D2 ag-1, D2 PAM-1)
